For assay [1], the target named is Lysosomal acid glucosylceramidase (Homo sapiens) (UniProt P04062). As to the kind of experiment: Glucocerebrosidase-p2 (AID 348; in the data active means potency below about 10 µM; further: potency means the concentration at half of the fitted maximal effect). Particulars: purified GBA, blue fluorogenic substrate, 40 min. The method in brief: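 Normal human glucocerebrosidase (0.2 nM) with blue fluorogenic substrate (80 uM final) in citrate/phosphate pH 5.9 with 10mM sodium taurocholate, 0.01% tween-20; 40 min RT, NaOH/glycine stop; fluorescence Ex 365/Em 440; AC50 from a titration from 0.6 nM upwards.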

The nature of assay [2]: AP1 Signaling Pathway (AID 357).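 Further: ME-180 reporter cells stimulated with EGF at its EC50 level; on the % scale 0 is the no-effect control and ±100 the full control effect.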 Conditions: ME-180 AP-1-bla reporter, EGF-induced, beta-lactamase ratio, 5 h; at 7.69 µM (top of the series) unless noted. An outline of the steps: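 Modulation of EGF-driven AP-1 transcription was assessed with a beta-lactamase reporter in ME-180 cells. Compound and EC50 EGF were co-incubated 5 hours at 37 °C before 2.5-hour CCF4 loading at room temperature and dual-emission reading.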

Assay [3] addresses Cytochrome P450 1A2 (Homo sapiens) (UniProt P05177). Kind of assay: p450-cyp1a2 (AID 410; calls by dose curve;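 further: -100% = full effect of reference inhibitor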). Conditions: recombinant CYP1A2, luciferin-ME demethylation, luminescence; series mostly up to 57 µM. The method in brief:
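Luminescent demethylation readout: Luciferin-ME (100uM, equal to Km) turned over by 20nM CYP1A2 for 60 min at room temperature after NADPH regeneration addition, following 10 min compound preincubation. Normalization used 57 uM furafylline as full inhibition.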

Assay [4] in a line: NFAT Signaling Pathway (AID 444).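 Further: carbachol stimulus at about its EC50 of 1 µM final; on the % scale 0 is the no-effect control and ±100 the full control effect.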 Particulars: Jurkat NFAT-bla M1, carbachol, beta-lactamase ratio, 5 h; at 7.69 µM (top of the series) unless noted. An outline of the steps:
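Jurkat cells carrying an NFAT-driven β-lactamase reporter and co-transfected muscarinic M1 receptor were treated with compound plus carbachol (1 uM final, an EC50 level) for 5 h at 37 °C. CCF4 loading followed for 1 h at RT; 460/530 nm ratio gave %activity.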

Assay [5] is described as follows: Stat Signaling Pathway (AID 446).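 Further: ME-180 cervical cancer cells given 40 pM IL-6 alongside compound; SIE-controlled beta-lactamase reporter measured as 460/530 nm FRET emission ratio; on the % scale 0 is the no-effect control and ±100 the full control effect.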 Particulars: ME-180 SIE beta-lactamase reporter, IL-6 stimulated, 5 h; at 7.69 µM (top of the series) unless noted. An outline of the steps:
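Emission at 460 and 530 nm (excitation 405 nm) reports SIE-controlled beta-lactamase in ME-180 cells. Cells received compound with 40 pM IL-6 for 5 hrs at 37 C; data scaled between 300 pM IL-6 and 125 nM JAK-inhibitor controls.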

Assay [6] has as its target Glucocorticoid receptor (Homo sapiens) (UniProt P04150). Kind of assay: GR-EFC Redistribution (AID 451; calls by dose curve; further: potency means the concentration at half of the fitted maximal effect). Particulars: CHO-K1 GR-EFC translocation, beta-gal luminescence, 2 h. The method in brief:
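CHO-K1 cells stably expressing nuclear-localized β-gal enzyme acceptor and GR fused C-terminally to the enzyme donor fragment; ligand-driven nuclear translocation restores β-gal by complementation. Compounds titrated up to 46 uM final, 2 h at 37 °C; luminescence read.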

The target of assay [7] is Mitogen-activated protein kinase 10 (Mus musculus) (UniProt Q61831). Kind of assay: JNK3 AlphaScreen Assay (AID 530).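 Further: kinase came from lysate of stimulated human HepG2 cells; signal reports phosphorylation of biotinylated GST-cJun 1-79 at Ser73 with 10 µM ATP; on the % scale 0 is the no-effect control and ±100 the full control effect.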 Conditions: JNK3 lysate, c-Jun phosphorylation; series mostly up to 57.1 µM. An outline of the steps:
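Phosphorylation of biotinylated GST-cJun(1-79) at Ser73 is measured by AlphaScreen proximity luminescence. Enzyme is JNK3 in HepG2 lysates activated with interleukin-1beta and tumor necrosis factor alpha; ATP is 10 uM final.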
On the technique in general: Alpha assays give light when donor and acceptor beads are brought close together.

The target of assay [8] is 3',5'-cyclic-AMP phosphodiesterase 4B (Homo sapiens) (UniProt Q07343). As to the kind of experiment: qHTS Assay for Inhibitors of PDE-IV (AID 607; active means well fitted activation curve with a large enough effect in the main read-out, with a control signal flat, not every such curve was filed as active; further: % of control where 0% means no effect). Conditions: HEK293 ACTOne CNG channel cells, membrane potential fluorescence; series mostly up to 22.9 µM. The method in brief:
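The readout is membrane depolarisation from a cAMP-sensing CNG channel, detected with a potential dye at ex 535/em 590. Cells were HEK293-derived (endogenous PDE-IV) at 1000 cells/well, titrated up to 22.9 uM final.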
(Quantitative high-throughput screening tests each substance at several concentrations.)

Assay [9] has as its target Cytochrome P450 3A4 (Homo sapiens) (UniProt P08684). Kind of assay: qHTS Assay for Inhibitors and Substrates of Cytochrome P450 3A4 (AID 884; active means well fitted curve in the direction sought with a large enough effect; an effect the other way counts as inactive or inconclusive; further: on the % scale 0 is the no-effect control and ±100 the full control effect; nearly all actives have a fitted effect of over 50% in size). Conditions: recombinant CYP3A4, Luciferin-PPXE luminescence; series mostly up to 57.1 µM. The method in brief:
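Luminescent readout of luciferin produced by CYP3A4 (20 nM) dealkylation of Luciferin-PPXE, 25 uM (its KM). NADPH-driven reaction ran 60 min at RT after 10 min compound preincubation; data scaled to 57 uM ketoconazole as 100% inhibition.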

For assay [10] the target is unchanged. Kind of assay: qHTS Assay for Activators of Cytochrome P450 3A4 (AID 885; active means well fitted curve in the direction sought with a large enough effect; an effect the other way counts as inactive or inconclusive; further: nearly all actives have a fitted effect of over 65% in size; further: potency means the concentration at half of the fitted maximal effect). Particulars: recombinant CYP3A4, Luciferin-PPXE luminescence, 60 min; series mostly up to 57.1 µM. An outline of the steps:
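Activators are scored by enhanced luminescence from CYP3A4 conversion of luciferin-PPXE (25uM, equal to KM) to luciferin, after 60 min at RT with an NADPH-regenerating system.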

Assay [11] is described as follows: qHTS Assay for Identification of Small Molecule Agonists for Hypoxia Response Element Signaling Pathway (AID 914; active means well fitted activation curve with a large enough effect in the signal ratio, with a control signal flat, not every such curve was filed as active; the % refers to the signal ratio; further: % of control where 0% means no effect). Conditions: ME-180 (cervical carcinoma) HRE-bla reporter, beta-lactamase ratio, CoCl2, 17 h; activation: stronger effect = higher value. The method in brief: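 HRE-bla ME-180 assay for agonist-like enhancement of an EC50 CoCl2 stimulus: 17 h at 37 degrees Celsius, CCF4 for 2.5 h, ratiometric 460/530 nm signal converted to %Activity and fitted to AC50.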

Assay [12] can be described thus: qHTS Assay for Lipid Storage Modulators (AID 1519; calls by dose curve). Particulars: Drosophila S3 cells, BODIPY lipid droplet/cell ratio, laser cytometry, cells loaded with oleic acid; for activity change, negative = inhibition: at 57.5 µM (top of the series). An outline of the steps: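 Cells seeded at 5,000 per well were treated with compounds over a concentration series and loaded with oleic acid (400 uM, as added). Lipid droplet fluorescence (488 nm excitation, 500-530 nm channel) was read by laser-scanning cytometry and normalized to 20 uM Triacsin C.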

A short description of assay [13]: Primary qHTS for small molecule stabilizers of the endoplasmic reticulum resident proteome: Secreted ER Calcium Modulated Protein (SERCaMP) assay (AID 1508630; active means well fitted curve in the direction sought with a large enough effect; an effect the other way counts as inactive or inconclusive; further: on the % scale 0 is the no-effect control and ±100 the full control effect). Particulars: SH-SY5Y GLuc-SERCaMP (Gaussia luciferase released on ER calcium loss) secretion, thapsigargin, luminescence; series mostly up to 38.4 µM. An outline of the steps: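 The SH-SY5Y reporter protocol was run at 3 concentrations up to 38.3 uM (primary) or 11 concentrations (follow-up): 16 h compound, 100 nM thapsigargin for 4 h, then extracellular luciferase luminescence.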

The mark [14] stands for this setting: measured here: cell count channel max response.
Where [15] appears, read: measured here: lipid channel max response.

Data on six compounds can be found in PubChem BioAssay (NCATS).

Each structure is given as a SMILES string. Inconclusive results are not listed. Active and inactive are the calls of the source. Unless noted, the call rests on the fitted dose curve; in most records, active means well fitted curve in either direction with a large enough effect (not every such curve was filed as active); inconclusive means small, poorly fitted or top-dose-only effect, or another doubt; inactive means flat fitted curve, though single readings scatter.

Sequence of Glucocorticoid receptor (Homo sapiens) (P04150 whole entry, looked up, the tested form may be a part): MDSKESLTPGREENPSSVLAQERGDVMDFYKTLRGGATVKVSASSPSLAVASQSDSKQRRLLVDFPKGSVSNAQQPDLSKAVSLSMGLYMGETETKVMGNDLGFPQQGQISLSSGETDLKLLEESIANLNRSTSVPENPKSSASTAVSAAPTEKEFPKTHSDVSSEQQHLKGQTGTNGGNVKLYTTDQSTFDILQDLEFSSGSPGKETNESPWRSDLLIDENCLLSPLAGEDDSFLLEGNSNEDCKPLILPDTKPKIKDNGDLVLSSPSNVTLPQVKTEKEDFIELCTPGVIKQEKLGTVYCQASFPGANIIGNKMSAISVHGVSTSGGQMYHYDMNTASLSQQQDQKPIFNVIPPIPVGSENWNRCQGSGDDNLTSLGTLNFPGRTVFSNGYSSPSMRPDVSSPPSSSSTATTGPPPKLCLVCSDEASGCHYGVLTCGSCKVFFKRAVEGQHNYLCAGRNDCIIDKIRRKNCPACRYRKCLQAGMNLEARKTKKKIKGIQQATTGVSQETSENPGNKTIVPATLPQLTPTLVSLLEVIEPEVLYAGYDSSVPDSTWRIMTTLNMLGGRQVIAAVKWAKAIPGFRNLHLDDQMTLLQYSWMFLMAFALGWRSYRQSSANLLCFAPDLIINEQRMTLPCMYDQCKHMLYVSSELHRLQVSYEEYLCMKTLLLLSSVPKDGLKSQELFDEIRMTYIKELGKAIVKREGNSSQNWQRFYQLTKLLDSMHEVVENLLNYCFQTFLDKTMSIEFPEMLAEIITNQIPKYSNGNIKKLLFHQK
Sequence of Cytochrome P450 3A4 (Homo sapiens) (P08684 whole entry, looked up): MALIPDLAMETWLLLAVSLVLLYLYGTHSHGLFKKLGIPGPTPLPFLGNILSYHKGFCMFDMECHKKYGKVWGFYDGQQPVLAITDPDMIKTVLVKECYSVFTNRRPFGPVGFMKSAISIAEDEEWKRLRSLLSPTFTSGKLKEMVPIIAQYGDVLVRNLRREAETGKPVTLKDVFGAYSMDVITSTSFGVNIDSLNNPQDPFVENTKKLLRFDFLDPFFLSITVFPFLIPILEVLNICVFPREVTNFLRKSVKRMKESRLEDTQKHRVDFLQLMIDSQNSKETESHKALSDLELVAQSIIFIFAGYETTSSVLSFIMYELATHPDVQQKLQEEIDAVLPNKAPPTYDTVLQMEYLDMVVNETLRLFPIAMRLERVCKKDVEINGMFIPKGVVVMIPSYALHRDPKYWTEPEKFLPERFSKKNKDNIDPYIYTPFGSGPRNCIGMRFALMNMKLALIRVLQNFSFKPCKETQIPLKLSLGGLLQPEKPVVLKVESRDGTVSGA
Sequence of 3',5'-cyclic-AMP phosphodiesterase 4B (Homo sapiens) (Q07343 whole entry, looked up): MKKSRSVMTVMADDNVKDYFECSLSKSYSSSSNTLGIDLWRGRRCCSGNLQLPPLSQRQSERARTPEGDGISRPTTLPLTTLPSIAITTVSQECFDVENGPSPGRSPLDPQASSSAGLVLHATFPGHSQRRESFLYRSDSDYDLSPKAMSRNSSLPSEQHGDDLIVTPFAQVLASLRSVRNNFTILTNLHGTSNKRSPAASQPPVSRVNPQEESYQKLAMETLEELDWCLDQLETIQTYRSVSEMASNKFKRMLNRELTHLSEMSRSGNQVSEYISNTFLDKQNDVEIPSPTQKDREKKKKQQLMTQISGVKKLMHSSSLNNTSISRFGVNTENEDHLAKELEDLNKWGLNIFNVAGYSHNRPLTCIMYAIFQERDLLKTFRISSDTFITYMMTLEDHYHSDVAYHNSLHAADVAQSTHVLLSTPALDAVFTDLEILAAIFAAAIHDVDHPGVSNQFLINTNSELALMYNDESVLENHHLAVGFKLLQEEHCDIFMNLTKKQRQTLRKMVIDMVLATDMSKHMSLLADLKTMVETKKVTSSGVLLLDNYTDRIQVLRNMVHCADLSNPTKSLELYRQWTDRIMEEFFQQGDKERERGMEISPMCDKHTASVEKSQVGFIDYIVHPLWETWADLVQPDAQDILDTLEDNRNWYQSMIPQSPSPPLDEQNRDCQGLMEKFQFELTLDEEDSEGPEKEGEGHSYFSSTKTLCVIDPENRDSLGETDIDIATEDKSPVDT
Sequence of Cytochrome P450 1A2 (Homo sapiens) (P05177 whole entry, looked up): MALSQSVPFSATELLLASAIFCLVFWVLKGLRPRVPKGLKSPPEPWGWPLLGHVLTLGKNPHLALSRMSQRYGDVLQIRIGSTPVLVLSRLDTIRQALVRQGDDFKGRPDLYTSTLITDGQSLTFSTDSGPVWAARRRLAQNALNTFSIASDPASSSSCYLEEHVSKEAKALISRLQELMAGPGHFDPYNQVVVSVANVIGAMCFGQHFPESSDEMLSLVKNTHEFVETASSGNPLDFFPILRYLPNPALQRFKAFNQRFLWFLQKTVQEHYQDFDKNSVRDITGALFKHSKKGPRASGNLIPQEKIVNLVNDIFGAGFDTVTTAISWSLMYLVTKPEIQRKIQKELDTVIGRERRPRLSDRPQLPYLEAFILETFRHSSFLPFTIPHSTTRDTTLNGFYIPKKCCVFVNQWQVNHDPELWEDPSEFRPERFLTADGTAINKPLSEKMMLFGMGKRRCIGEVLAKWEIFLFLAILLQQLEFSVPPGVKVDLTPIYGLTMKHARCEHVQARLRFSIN
Sequence of Lysosomal acid glucosylceramidase (Homo sapiens) (P04062 whole entry, looked up): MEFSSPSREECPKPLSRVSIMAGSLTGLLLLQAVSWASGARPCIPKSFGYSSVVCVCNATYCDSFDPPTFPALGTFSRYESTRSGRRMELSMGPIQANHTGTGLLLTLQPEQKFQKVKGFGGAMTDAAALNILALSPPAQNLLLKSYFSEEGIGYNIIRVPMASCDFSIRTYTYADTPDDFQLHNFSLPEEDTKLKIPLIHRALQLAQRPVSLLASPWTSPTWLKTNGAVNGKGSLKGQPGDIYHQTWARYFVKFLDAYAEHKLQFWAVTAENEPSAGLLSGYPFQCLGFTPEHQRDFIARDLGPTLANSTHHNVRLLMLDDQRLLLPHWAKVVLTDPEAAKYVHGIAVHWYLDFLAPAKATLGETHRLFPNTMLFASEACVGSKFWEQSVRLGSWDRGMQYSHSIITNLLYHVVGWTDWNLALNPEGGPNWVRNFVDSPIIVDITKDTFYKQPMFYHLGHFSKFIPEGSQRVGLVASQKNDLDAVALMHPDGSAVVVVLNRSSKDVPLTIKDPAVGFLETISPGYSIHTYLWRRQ

On to `O=C(Oc1ccccc1)N1CCC2(CC1)CCN(c1ncccn1)CC2`, for which the Potency is > 11.4 µM (inactive) in assay [1], > 46 µM (inactive) in [6] and 6.31 µM (active) in assay [10]. The activity change, negative = inhibition in assay [2] was 3.96% (inactive); in assay [4] it was -8.96% (inactive); in assay [12], 2.83% (inactive). Moreover, the Potency entry in assay [3], in [8], in assay [9] and in assay [13] was “inactive” in each case. Also, the activity, negative = inhibition in [5] is -1.88% (inactive). Besides, the outcome in assay [7] was inactive. Also, the activation in [11] is 2.8% (inactive). The max response is -3.54% in [12] (setting [14]) and 1.32% in assay [12] (setting [15]).

For `CN1CCCC2(CCN(C(=O)c3cnccn3)CC2)C1`, the figures for the Potency in [1] and in [6] were > 11.4 µM (inactive) and > 46 µM (inactive), respectively. For the same compound, the activity change, negative = inhibition in assay [2] is -9.74% (inactive); in assay [4], -25% (inactive); in assay [12] it was -0.798% (inactive). In addition, the Potency entry in [3], in assay [8], in assay [10] and in assay [13] was “inactive” each time. Besides, the activity, negative = inhibition in assay [5] was 3.76% (inactive). For the same compound, the call in [7] was inactive. For the same compound, the max response in assay [12] (setting [14]) was 2.95%; in [12] (setting [15]), 3.48%.

With `CC(=O)N1CCC2(CCCN(C(=O)Nc3cccc(F)c3)C2)CC1`, the Potency in assay [1] is > 11.4 µM (inactive); in assay [6], > 46 µM (inactive). Further, the results for the activity change, negative = inhibition in assay [2], in [4] and in assay [12] were -2.22% (inactive), 13.9% (inactive) and -0.823% (inactive), respectively. Moreover, the Potency entry in assay [3], in assay [8], in [10] and in [13] was “inactive” each time. Besides, the activity, negative = inhibition in [5] is -6.7% (inactive). Also, the outcome in [7] was inactive. Further, the max response in assay [12] (setting [14]) is -12.4%; in [12] (setting [15]), -13.5%.

`COc1ccc(NC(=O)N2CCCC3(CCN(C(=O)c4csnn4)CC3)C2)cc1`: the Potency in assay [1] was > 11.4 µM (inactive); in [6], > 46 µM (inactive). In addition, the activity change, negative = inhibition is -1.51% (inactive) in [2], -2.25% (inactive) in assay [4] and 6.81% (inactive) in [12]. Also, the Potency result in assay [3], in assay [8], in assay [10] and in [13] was “inactive” each time. Moreover, in assay [5], the activity, negative = inhibition was -9.13% (inactive). In addition, the outcome in [7] was inactive. Further, the max response in assay [12] (setting [14]) worked out at 11.2%; in [12] (setting [15]) it was 22.4%.

With `N#Cc1cccc(NC(=O)N2CCC3(CC2)CCN(C(=O)c2csnn2)CC3)c1`, the Potency is > 11.4 µM (inactive) in assay [1] and > 46 µM (inactive) in assay [6]. In addition, the results for the activity change, negative = inhibition in assay [2], in [4] and in assay [12] were -16.5% (inactive), 11.9% (inactive) and 5.57% (inactive), respectively. For the same compound, the Potency result in [3], in assay [8], in assay [10] and in [13] was “inactive” in each case. Further, the activity, negative = inhibition in assay [5] is -0.506% (inactive). For the same compound, the outcome in assay [7] was inactive. Further, the max response in [12] (setting [14]) stood at 15%; in [12] (setting [15]), 22.3%.

On to `CC(C)NC(=O)N1CCC2(CC1)CCN(C(=O)c1ccncc1)CC2`, for which the Potency is > 11.4 µM (inactive) in assay [1] and > 46 µM (inactive) in assay [6]. For the same compound, the values for the activity change, negative = inhibition in assay [2], in assay [4] and in [12] were -7.19% (inactive), 1.59% (inactive) and -0.818% (inactive), respectively. Further, the Potency entry in [3], in assay [8], in assay [10] and in assay [13] was “inactive” throughout. The activity, negative = inhibition in assay [5] was -8.96% (inactive). Besides, the compound was classed as inactive in assay [7]. In addition, the max response in [12] (setting [14]) worked out at 9.1%; in assay [12] (setting [15]), 9.91%.
